Laboratory results from PubChem BioAssay (NCATS).
Inconclusive results are not listed. Activity calls are given as the source filed them. Unless noted, calls follow the shape of the dose curve; as a rule, active = well fitted curve in either direction with a large enough effect (not every such curve was filed as active); inconclusive = small, poorly fitted or top-dose-only effect, or another doubt; inactive = flat fitted curve, though single readings scatter.

Tests used:
[1] = molecular target: Lysosomal acid glucosylceramidase (Homo sapiens) (UniProt P04062); experiment: Glucocerebrosidase-p2 (AID 348; in the data active = potency below about 10 µM; also: potency is read from the fitted curve at half-maximal effect); conditions: purified GBA, blue fluorogenic substrate, 40 min
How it was run: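 Normal human glucocerebrosidase (0.2 nM) with blue fluorogenic substrate (80 uM final) in citrate/phosphate pH 5.9 with 10mM sodium taurocholate, 0.01% tween-20; 40 min RT, NaOH/glycine stop; fluorescence Ex 365/Em 440; AC50 from a titration from 0.6 nM upwards.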

[2] = AP1 Signaling Pathway (AID 357); conditions: ME-180 AP-1-bla reporter, EGF-induced, beta-lactamase ratio, 5 h; at 7.69 µM (top of the series) unless noted;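 also: ME-180 reporter cells stimulated with EGF at its EC50 level; % is scaled to controls: 0 for no effect and ±100 for the full control effect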
How it was run: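 Read-out was the 460nm/530nm emission ratio (excitation 405nm) after CCF4 loading for 2.5 hours at room temperature. Cells carried an AP-1-driven beta-lactamase reporter, were stimulated with EC50 EGF plus compound for 5 hours, and AC50 values came from titrations.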

[3] = NFAT Signaling Pathway (AID 444); conditions: Jurkat NFAT-bla M1, carbachol, beta-lactamase ratio, 5 h; at 7.69 µM (top of the series) unless noted;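 also: carbachol stimulus at about its EC50 of 1 µM final; % is scaled to controls: 0 for no effect and ±100 for the full control effect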
How it was run: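 Jurkat cells with NFAT-driven β-lactamase reporter and co-expressed M1 receptor, stimulated with carbachol (final 1 uM, ~EC50), compound titration, 5 h at 37 °C. CCF4 loaded 1 h at RT; 460/530 nm ratio gave %activity and AC50.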

[4] = molecular target: Glucocorticoid receptor (Homo sapiens) (UniProt P04150); experiment: GR-GFP Redistribution (AID 450;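 active = compounds whose dose series gives a full or clear partial fitted curve of increased nuclear translocation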; also: potency is read from the fitted curve at half-maximal effect); conditions: U2OS GR-GFP nuclear translocation, laser cytometry, 2 h
[5] = molecular target: Glucocorticoid receptor (Homo sapiens) (UniProt P04150); experiment: GR-EFC Redistribution (AID 451; calls by dose curve; also: potency is read from the fitted curve at half-maximal effect); conditions: CHO-K1 GR-EFC translocation, beta-gal luminescence, 2 h
How it was run: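 CHO-K1 cells expressing nuclear EA and GR-ED fragments of b-gal; compounds titrated up to 46 uM final, 2 h at 37 C. GR nuclear translocation read as complemented b-gal luminescence after 1 h RT detection.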

[6] = molecular target: Mitogen-activated protein kinase 10 (Mus musculus) (UniProt Q61831); experiment: JNK3 AlphaScreen Assay (AID 530); conditions: JNK3 lysate, c-Jun phosphorylation; series mostly up to 11.4 µM;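 also: kinase came from lysate of stimulated human HepG2 cells; signal reports phosphorylation of biotinylated GST-cJun 1-79 at Ser73 with 10 µM ATP; % is scaled to controls: 0 for no effect and ±100 for the full control effect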
How it was run: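 HepG2 lysate (IL-1b/TNFa pre-activated) + biotin-GST-cJun 1-79 + anti-pSer73 cJun; cpd titration, 15 min RT; ATP 10 uM start; Tris pH 7.6, MgCl2, DTT, vanadate; beads in EDTA buffer; AlphaScreen.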

[7] = molecular target: 3',5'-cyclic-AMP phosphodiesterase 4B (Homo sapiens) (UniProt Q07343); experiment: qHTS Assay for Inhibitors of PDE-IV (AID 607; active = well fitted activation curve with a large enough effect in the main read-out, with a control signal flat, not every such curve was filed as active; also: % of control where 0% means no effect); conditions: HEK293 ACTOne CNG channel cells, membrane potential fluorescence; series mostly up to 22.9 µM
How it was run: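 Cell-based read-out of cAMP via a modified cyclic nucleotide-gated channel and membrane potential dye (535/590 nm) in HEK293 cells expressing PDE4 endogenously. Compounds tested up to 22.9 uM final; 100 uM RO 20-1724 reference.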

[8] = Stat Signaling Pathway (AID 446); conditions: ME-180 SIE beta-lactamase reporter, IL-6 stimulated, 5 h; at 7.69 µM (top of the series) unless noted;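 also: ME-180 cervical cancer cells given 40 pM IL-6 alongside compound; SIE-controlled beta-lactamase reporter measured as 460/530 nm FRET emission ratio; % is scaled to controls: 0 for no effect and ±100 for the full control effect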
How it was run: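 FRET read-out (405 nm excitation, 460/530 nm emission) of a beta-lactamase reporter under a STAT-inducible element in ME-180 cervical carcinoma cells. Cells with compound receive 40 pM IL-6 for 5 h. Values are normalised to AC90 stimulation and AC90 JAK-inhibitor controls.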

[9] = qHTS Assay for Identification of Small Molecule Agonists for Hypoxia Response Element Signaling Pathway (AID 914; active = well fitted activation curve with a large enough effect in the signal ratio, with a control signal flat, not every such curve was filed as active; the % refers to the signal ratio; also: % of control where 0% means no effect); conditions: ME-180 (cervical carcinoma) HRE-bla reporter, beta-lactamase ratio, CoCl2, 17 h; activation: stronger effect = higher value
How it was run: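 In Opti-MEM containing 0.5% dialyzed FBS and 10 mM HEPES, ME-180 HRE-bla cells received a compound titration and EC50 CoCl2. They were incubated 17 hours, then CCF4-loaded 2.5 hours at room temperature before ratio reading.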

Sequence of Glucocorticoid receptor (Homo sapiens) (P04150 whole entry, looked up, the tested form may be a part): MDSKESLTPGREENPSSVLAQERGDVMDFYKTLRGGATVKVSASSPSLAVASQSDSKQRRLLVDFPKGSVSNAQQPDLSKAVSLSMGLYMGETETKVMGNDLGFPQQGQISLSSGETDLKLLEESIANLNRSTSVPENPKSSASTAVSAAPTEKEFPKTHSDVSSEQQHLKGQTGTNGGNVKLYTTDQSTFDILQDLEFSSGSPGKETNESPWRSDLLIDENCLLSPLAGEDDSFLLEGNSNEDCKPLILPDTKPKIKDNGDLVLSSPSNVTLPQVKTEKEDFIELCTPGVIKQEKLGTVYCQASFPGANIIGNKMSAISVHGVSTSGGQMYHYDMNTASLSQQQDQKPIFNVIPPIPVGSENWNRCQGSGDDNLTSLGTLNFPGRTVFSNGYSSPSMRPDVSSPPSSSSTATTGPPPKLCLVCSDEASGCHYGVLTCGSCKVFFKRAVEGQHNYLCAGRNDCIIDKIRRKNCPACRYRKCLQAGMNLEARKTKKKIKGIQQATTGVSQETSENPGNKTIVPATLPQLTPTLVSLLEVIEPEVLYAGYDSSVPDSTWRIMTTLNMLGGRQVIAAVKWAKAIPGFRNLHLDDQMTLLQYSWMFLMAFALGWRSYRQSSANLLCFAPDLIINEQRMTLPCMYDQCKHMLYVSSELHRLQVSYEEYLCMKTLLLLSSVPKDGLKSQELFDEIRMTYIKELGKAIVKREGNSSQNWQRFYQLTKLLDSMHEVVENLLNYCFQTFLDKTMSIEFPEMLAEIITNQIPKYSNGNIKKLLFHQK
Sequence of Lysosomal acid glucosylceramidase (Homo sapiens) (P04062 whole entry, looked up): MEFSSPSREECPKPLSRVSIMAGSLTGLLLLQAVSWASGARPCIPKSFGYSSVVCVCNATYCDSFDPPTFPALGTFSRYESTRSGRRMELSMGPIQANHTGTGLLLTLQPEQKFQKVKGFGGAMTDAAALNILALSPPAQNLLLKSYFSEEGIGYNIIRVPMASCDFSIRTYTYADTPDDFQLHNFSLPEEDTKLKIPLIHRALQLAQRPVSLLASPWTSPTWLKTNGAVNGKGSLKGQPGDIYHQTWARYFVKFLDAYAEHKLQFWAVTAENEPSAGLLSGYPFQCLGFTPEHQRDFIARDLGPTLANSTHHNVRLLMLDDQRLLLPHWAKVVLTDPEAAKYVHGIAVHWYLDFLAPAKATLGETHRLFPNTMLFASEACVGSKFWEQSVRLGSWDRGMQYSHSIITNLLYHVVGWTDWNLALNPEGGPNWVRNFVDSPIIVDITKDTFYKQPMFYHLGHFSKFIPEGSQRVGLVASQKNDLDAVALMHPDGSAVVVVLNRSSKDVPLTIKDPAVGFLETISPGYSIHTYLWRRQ
Sequence of 3',5'-cyclic-AMP phosphodiesterase 4B (Homo sapiens) (Q07343 whole entry, looked up): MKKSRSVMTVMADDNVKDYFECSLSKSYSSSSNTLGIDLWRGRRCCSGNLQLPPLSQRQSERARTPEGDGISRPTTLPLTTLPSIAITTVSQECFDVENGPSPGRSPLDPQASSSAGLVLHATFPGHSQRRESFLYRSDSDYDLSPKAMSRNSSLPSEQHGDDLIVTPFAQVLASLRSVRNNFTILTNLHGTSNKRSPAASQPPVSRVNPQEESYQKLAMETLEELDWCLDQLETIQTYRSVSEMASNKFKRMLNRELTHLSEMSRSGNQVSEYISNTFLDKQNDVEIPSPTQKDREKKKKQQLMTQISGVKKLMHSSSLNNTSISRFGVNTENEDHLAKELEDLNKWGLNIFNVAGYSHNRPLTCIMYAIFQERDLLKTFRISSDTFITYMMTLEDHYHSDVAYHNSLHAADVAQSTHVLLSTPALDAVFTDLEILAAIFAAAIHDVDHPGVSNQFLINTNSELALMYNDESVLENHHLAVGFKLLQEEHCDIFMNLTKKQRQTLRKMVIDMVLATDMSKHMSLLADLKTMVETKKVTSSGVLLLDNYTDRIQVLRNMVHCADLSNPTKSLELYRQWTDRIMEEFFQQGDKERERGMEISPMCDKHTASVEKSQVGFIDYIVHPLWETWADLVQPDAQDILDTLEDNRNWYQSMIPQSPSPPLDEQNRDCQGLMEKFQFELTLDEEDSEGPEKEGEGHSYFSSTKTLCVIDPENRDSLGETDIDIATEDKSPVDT

O=C(O)[C@H](/C=C\c1ccccc1)c1ccccc1
inactive: Potency [1] > 11.4 µM | activity change, negative = inhibition [2] 0.652% | activity change, negative = inhibition [3] -12% | Potency [4] > 46 µM | Potency [5] > 9.22 µM | Potency [6] | Potency [7]

Cc1noc(C)c1C(=O)N1CCC2(CC1)CN(c1cccc(-c3ccccc3)c1)C2
inactive: Potency [1] > 11.4 µM | activity change, negative = inhibition [2] -13.8% | activity change, negative = inhibition [3] 5.64% | activity, negative = inhibition [8] -11.6% | Potency [5] > 46 µM | Potency [6] | Potency [7]

C[C@@]1(CO)[C@H](O)CC[C@]2(C)[C@@H]1CC[C@H]1C[C@H]3C[C@]12CC[C@]3(O)COC(=O)CN
inactive: Potency [1] > 11.4 µM | activity change, negative = inhibition [2] 5.13% | activity change, negative = inhibition [3] 23.5% | Potency [4] > 46 µM | Potency [5] > 9.22 µM | Potency [6] | Potency [7]

N[C@@H](CSC1(c2ccc(Cl)cc2)c2ccccc2-c2ccccc21)C(=O)O
inactive: Potency [1] > 11.4 µM | activity change, negative = inhibition [2] -8.46% | activity change, negative = inhibition [3] 10.1% | activity, negative = inhibition [8] -2.38% | Potency [5] > 9.22 µM | Potency [6] | Potency [7]

O=[N+]([O-])c1cccc(/C=N\NC2=CS(=O)(=O)C=C2)c1
inactive: Potency [1] > 11.4 µM | activity change, negative = inhibition [2] 4.95% | activity change, negative = inhibition [3] 14.6% | activity, negative = inhibition [8] 5.97% | Potency [5] > 9.22 µM | Potency [6] | Potency [7] | activation [9] 1.06%

CC1(C)S[C@@H]2[C@H](C(=O)O)N=C(Cc3ccccc3)N2[C@H]1C(=O)O
inactive: Potency [1] > 11.4 µM | activity change, negative = inhibition [2] 2.18% | activity change, negative = inhibition [3] 8.91% | Potency [4] > 46 µM | Potency [5] > 9.22 µM | Potency [6] | Potency [7]

Nc1ccc(-c2ccc(Nc3cc(S(=O)(=O)O)c(N)c4c3C(=O)c3ccccc3C4=O)cc2)c(S(=O)(=O)O)c1
inactive: Potency [1] > 11.4 µM | activity change, negative = inhibition [2] 3.81% | activity change, negative = inhibition [3] -2.33% | activity, negative = inhibition [8] -2.95% | Potency [5] > 9.22 µM | Potency [6] | Potency [7] | activation [9] -7.34%

COc1ccc(C(=O)N2CCC3(CC2)CN(c2ccccc2)C3)cc1
inactive: Potency [1] > 11.4 µM | activity change, negative = inhibition [2] -16.2% | activity change, negative = inhibition [3] 5.84% | activity, negative = inhibition [8] -21.3% | Potency [5] > 46 µM | Potency [6] | Potency [7]

CCC(=O)OCN1C(=O)C=CC1=O
inactive: Potency [1] > 11.4 µM | activity change, negative = inhibition [2] -2.18% | activity change, negative = inhibition [3] -27.8% | Potency [4] > 46 µM | Potency [5] > 9.22 µM | Potency [6] | Potency [7]

NC(=O)NCCS[C@H]1CCCC[C@@H]1O
inactive: Potency [1] > 11.4 µM | activity change, negative = inhibition [2] 3.84% | activity change, negative = inhibition [3] 3.5% | Potency [4] > 46 µM | Potency [5] > 9.22 µM | Potency [6] | Potency [7]
